Compound activity as filed in PubChem.
The list is not random: actives were taken first. Their share in the collection is about 15%.
12-LOX inh: blocks human arachidonate 12S-lipoxygenase; purified 12hLO, xylenol orange hydroperoxide absorbance; Potency, µM (series often up to 108 µM), inactives show top-dose activity change, negative = inhibition, hits mostly inhibitors; 1.1% of 580,000 active; AID 1671190
Target sequence (P18054 whole entry, looked up): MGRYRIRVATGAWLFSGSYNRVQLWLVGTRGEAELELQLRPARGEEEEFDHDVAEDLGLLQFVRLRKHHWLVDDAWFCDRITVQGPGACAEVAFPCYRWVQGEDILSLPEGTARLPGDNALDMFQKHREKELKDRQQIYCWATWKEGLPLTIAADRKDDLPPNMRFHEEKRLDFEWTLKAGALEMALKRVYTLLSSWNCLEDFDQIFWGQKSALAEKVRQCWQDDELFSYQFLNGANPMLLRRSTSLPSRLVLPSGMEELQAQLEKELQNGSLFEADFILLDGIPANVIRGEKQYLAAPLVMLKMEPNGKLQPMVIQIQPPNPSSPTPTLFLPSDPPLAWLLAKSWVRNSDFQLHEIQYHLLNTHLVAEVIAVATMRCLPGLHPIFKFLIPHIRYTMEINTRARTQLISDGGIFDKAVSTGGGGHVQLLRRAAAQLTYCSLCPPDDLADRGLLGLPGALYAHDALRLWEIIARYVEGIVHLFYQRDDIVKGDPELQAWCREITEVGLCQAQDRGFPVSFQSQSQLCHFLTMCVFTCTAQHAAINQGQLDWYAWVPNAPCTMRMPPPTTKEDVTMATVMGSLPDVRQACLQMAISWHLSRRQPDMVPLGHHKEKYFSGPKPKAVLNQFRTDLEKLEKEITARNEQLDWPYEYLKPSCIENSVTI
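Purified human 12hLO (150 nM final) in 25 mM Hepes, 0.01% Triton X-100, pH 7.0 was preincubated 15 min at room temperature with compound. Then 40 uM arachidonic acid was added, 30 min. Hydroperoxide was read by Fe-XO absorbance ratio 573/405 nm.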
VP16 counter: counter-screen for ROR gamma inhibitors: Gal4-VP16 reporter. Potency, µM (doses to about 53.6 µM), inactives show at the highest dose activity, negative = inhibition, most hits filed as inhibitors. 3.5% of 310,000 active. AID 2546. Drosophila S2 Gal4-VP16 UAS-luciferase, luminescence, 20 h;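 further: Gal4-VP16 expression switched on by copper sulfate through the metallothionein promoter; nearly all actives have a fitted effect of over 50% in size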
DT40 TDP1 CPT: growth inhibition of DT40 Tdp1-/-;hTDP1 cells with camptothecin (screen for TDP1 inhibitors); Potency, µM (series often up to 46.2 µM), for the others: at the top dose activity change, negative = growth inhibition, usual class: inhibitors; 12% of 420,000 active; AID 686979; chicken DT40 Tdp1-/-;hTDP1 cells + 20 nM CPT, ATP luminescence, 48 h; further: nearly all actives have a fitted effect of over 55% in size
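Cell growth measured by CellTiter-Glo luminescence after a minimum 48 h, 37 C compound exposure with 20 nM CPT in Tdp1-knockout DT40 cells stably expressing hTDP1, seeded 400/well; qHTS titration format.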
RORgamma inh: inhibitors of mouse ROR gamma transcriptional activity. P51450. Drosophila S2 Gal4-RORgamma UAS-luciferase reporter, 20 h. Potency, µM (top dose mostly 53.6 µM), for inactives: top-dose activity change, negative = inhibition, most hits filed as inhibitors. 5.4% of 310,000 active. AID 2551; further: nearly all actives have a fitted effect of over 60% in size
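Using a luciferase readout, inhibitors were identified by reduced reporter activity in Drosophila cells coexpressing a copper-inducible Gal4–ROR gamma fusion and UAS-driven Photinus luciferase, incubated 20 hr after 700 uM copper sulfate.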
DT40 TDP1 no CPT: qHTS for Inhibitors of human tyrosyl-DNA phosphodiesterase 1 (TDP1): qHTS in cells in absence of CPT | DT40 Tdp1-/- hTDP1 cells, no CPT, ATP luminescence, 48 h | Potency, µM (doses to about 46.2 µM), for the others: top-dose activity change, negative = growth inhibition, hits mostly inhibitors | 15% of 420,000 active; further: nearly all actives have a fitted effect of over 55% in size
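DT40 Tdp1-/-;hTDP1 cells, no CPT (DMSO vehicle only), 400 cells/well; compounds pin-transferred; ≥48 hr, 37 °C; CellTiter-Glo 30 min RT dark, luminescence read.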
ELG1 DNA repair: blocks ELG1-dependent DNA repair in HEK293T cells | Potency, µM (titrated, usually from 46.1 µM), inactives show at the highest dose activity change, negative = inhibition, most hits filed as inhibitors | 2.3% of 330,000 active | HEK293T ELG1-luciferase reporter, luminescence, 16 h; DNA damage induced by 5-fluorouridine; further: nearly all actives have a fitted effect of over 55% in size
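DMSO vehicle served as the neutral condition. Each well held 2,000 cells given 5-fluorouridine plus compound; after 16 hr at 37 °C/5% CO2, ONE-Glo was added and luciferase measured 30 min later.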
Starred values were filed as active, the others as inactive; ? = inconclusive; nt = no result shown; [ ] = remark or other dose. The call rests on the fitted dose curve; in most records, active means well fitted curve in the direction sought with a large enough effect; inconclusive means small, poorly fitted or top-dose-only effect, or another doubt; inactive means no such curve, though single readings can be large; an effect the other way counts as inactive or inconclusive. On the % scale 0 is the no-effect control and ±100 the full control effect; potency means the concentration at half of the fitted maximal effect.

SMILES	12-LOX inh	VP16 counter	DT40 TDP1 CPT	RORgamma inh	DT40 TDP1 no CPT	ELG1 DNA repair
COc1ccc(-c2nc(CSCC(=O)NCc3ccccc3)c(C)o2)cc1OC	-83%	nt	nt	nt	nt	nt
S=C(NCCC(c1ccccc1)c1ccccc1)Nc1ccc(Cl)cc1	?	?	?	7.9µM*	?	-4%
CCN1CCN(c2ncc3c(n2)CCN(Cc2sccc2C)C3)CC1	?	nt	?	nt	23µM*	nt
O=C(NCC(c1cccs1)N1CCCCC1)c1cc(=O)c2cc(Br)ccc2o1 (configuration not stated)	-16%	nt	nt	nt	nt	nt
CC(C)(C)OC(=O)NCc1ccc(CNC(=O)c2[nH]cnc2C(=O)N[C@@H](Cc2ccccc2)C(=O)OCc2ccccc2)cc1	8%	?	?	11µM*	23µM*	-8%
NNc1ncnc2c1cnn2-c1ccccc1	0%	?	?	11µM*	?	-23%
CC1CCc2c(sc3nnn(Cc4ccc(F)cc4)c(=O)c23)C1 (configuration not stated)	-18%	nt	3.3µM*	nt	26µM*	nt
COc1ccc(C)cc1NC(=O)CSc1nc(=O)n(Cc2cccnc2)c2c1CCC2	-4%	nt	?	nt	18µM*	nt
COc1cc(C(=O)Nc2nc3ccc(S(C)(=O)=O)cc3s2)cc(OC)c1C	?	-17%	?	-26%	?	?
CCCOc1ccc(C(=O)Nc2nonc2C)cc1	0%	nt	nt	nt	nt	nt
O=C(O)c1cccc2c1CCN2S(=O)(=O)c1ccccc1F	-13%	nt	nt	nt	nt	nt
CC1C/C(=N\NC(=S)NC(C)C)CC(C)(C)C1 (configuration not stated)	?	4µM*	10µM*	1.6µM*	18µM*	?
COc1ccc(CC(=O)NCc2n[nH]c(=S)n2-c2cccc(C)c2)cc1	-6%	4%	-29%	-34%	0%	-1%
COCCNc1ncncc1-c1ccccc1OC	?	-25%	-27%	7%	4%	nt
CC1(c2noc(C3CC3)n2)CCN(C(=O)CCc2cc(Cl)no2)CC1	8%	nt	nt	nt	nt	nt
COc1ccc(C2=NN(C(=O)c3cccs3)C(c3ccc(OC)cc3)C2)cc1 (configuration not stated)	?	2%	?	-8%	18µM*	-13%
CCOc1ccccc1NC(=O)COC(=O)c1ccccc1SCC(=O)N1CCCC1	-2%	nt	?	nt	16µM*	?
CCN(CC)S(=O)(=O)c1ccc(NC(=O)c2ccc3c(=O)n4c(nc3c2)CCCCC4)cc1	5%	nt	23µM*	nt	23µM*	nt
CCCC(=O)N1CCN(c2nc3ccc(Br)cc3s2)CC1	-10%	?	?	?	-103%	?
COC(=O)CCn1c(SC(C)C(=O)c2ccc(F)cc2)nc2ccccc2c1=O (configuration not stated)	-20%	nt	nt	nt	nt	nt
Cc1cccc(/C=C(/C(=O)N(C)Cc2ccccc2)c2cccs2)c1	0%	nt	nt	nt	nt	nt
Cc1ccc(NC(=O)N2CCCCC2c2noc(COc3ccc(F)cc3)n2)cc1F (configuration not stated)	-7%	nt	nt	nt	nt	nt
COc1cccc(CN2CCC2(C)C(=O)Nc2cccc3cccnc23)c1F (configuration not stated)	20%	nt	?	nt	18µM*	nt
CCCN1Cc2cccc(C(=O)N3CCN(c4cc(Cl)ccc4C)CC3)c2C1=O	nt	?	?	7%	13µM*	21µM*
O=C(N/N=C/c1cc(Br)cs1)c1ccccc1[N+](=O)[O-]	0%	7.9µM*	?	5.6µM*	?	?
SMILES	12-LOX inh	VP16 counter	DT40 TDP1 CPT	RORgamma inh	DT40 TDP1 no CPT	ELG1 DNA repair
OCCCn1c(-c2ccc(F)cc2)csc1=Nc1ccc(F)cc1	?	nt	9.2µM*	nt	15µM*	nt
O=C(COc1ccc(Cl)cc1Br)NCC(c1ccco1)N1CCCC1 (configuration not stated)	328%	nt	?	nt	18µM*	?
CCOC(=O)CCN(Cc1cc(C)ccc1C)CC1CC1	-9%	nt	nt	nt	nt	nt
CSc1nnnn1-c1ccc(C(=O)Nc2ccc(Br)c(C)c2)cc1	-9%	nt	nt	nt	nt	nt
Cc1ccc2nc(Cl)c(/C=N/NC(=O)c3ccccc3O)cc2c1	11%	?	?	?	?	-29%
CNC(=S)NNC(=O)C1CC1	-5%	nt	nt	nt	nt	nt
Cc1nc(SC(C)c2cc(F)ccc2F)sc1CC(N)=O (configuration not stated)	1%	nt	nt	nt	nt	nt
CCn1c(=O)n(-c2ccc(Cl)cc2)c(=O)c2c3c(sc21)COC(C)(C)C3	-15%	1%	-12%	12%	-30%	-21%
COc1ccccc1CNC(=O)c1oc2ccc(S(=O)(=O)N3CCCCC3)cc2c1C	1%	nt	6.5µM*	nt	7.3µM*	nt
Brc1ccc(-c2csc(N3CCOCC3)n2)cc1	-4%	24%[10 µM]	?	-1%	?	?
Cc1nccn1CCNC(=O)C1CCCCC(=O)N1Cc1ccccc1 (configuration not stated)	33%	nt	nt	nt	nt	nt
